# Source: ChEMBL document CHEMBL3988442, “University of Dundee, Small-Polar-MMV Screening Library” (2021)
# For some assays here: Measured potencies and affinities stand elsewhere.
# Legend:
# Design in all cases: scale not given: direction of the effect not stated beside the values
# [1] = biological target: Protein translocase subunit SecA (Escherichia coli (strain K12)) (UniProt P10408); test: Assay to Identify E. coli SecA ATPase Inhibitors; assay type: functional; conditions: 30 µM
# [2] = biological target: T1, Ubiquitin-activating enzyme e1, putative (Leishmania donovani (strain BPK282A1)) (UniProt E9BSI1); test: Leishmania donovani Ubiquitin Activating Enzyme (LdE1); assay type: functional; conditions: 30 µM
# T1 sequence (whole entry): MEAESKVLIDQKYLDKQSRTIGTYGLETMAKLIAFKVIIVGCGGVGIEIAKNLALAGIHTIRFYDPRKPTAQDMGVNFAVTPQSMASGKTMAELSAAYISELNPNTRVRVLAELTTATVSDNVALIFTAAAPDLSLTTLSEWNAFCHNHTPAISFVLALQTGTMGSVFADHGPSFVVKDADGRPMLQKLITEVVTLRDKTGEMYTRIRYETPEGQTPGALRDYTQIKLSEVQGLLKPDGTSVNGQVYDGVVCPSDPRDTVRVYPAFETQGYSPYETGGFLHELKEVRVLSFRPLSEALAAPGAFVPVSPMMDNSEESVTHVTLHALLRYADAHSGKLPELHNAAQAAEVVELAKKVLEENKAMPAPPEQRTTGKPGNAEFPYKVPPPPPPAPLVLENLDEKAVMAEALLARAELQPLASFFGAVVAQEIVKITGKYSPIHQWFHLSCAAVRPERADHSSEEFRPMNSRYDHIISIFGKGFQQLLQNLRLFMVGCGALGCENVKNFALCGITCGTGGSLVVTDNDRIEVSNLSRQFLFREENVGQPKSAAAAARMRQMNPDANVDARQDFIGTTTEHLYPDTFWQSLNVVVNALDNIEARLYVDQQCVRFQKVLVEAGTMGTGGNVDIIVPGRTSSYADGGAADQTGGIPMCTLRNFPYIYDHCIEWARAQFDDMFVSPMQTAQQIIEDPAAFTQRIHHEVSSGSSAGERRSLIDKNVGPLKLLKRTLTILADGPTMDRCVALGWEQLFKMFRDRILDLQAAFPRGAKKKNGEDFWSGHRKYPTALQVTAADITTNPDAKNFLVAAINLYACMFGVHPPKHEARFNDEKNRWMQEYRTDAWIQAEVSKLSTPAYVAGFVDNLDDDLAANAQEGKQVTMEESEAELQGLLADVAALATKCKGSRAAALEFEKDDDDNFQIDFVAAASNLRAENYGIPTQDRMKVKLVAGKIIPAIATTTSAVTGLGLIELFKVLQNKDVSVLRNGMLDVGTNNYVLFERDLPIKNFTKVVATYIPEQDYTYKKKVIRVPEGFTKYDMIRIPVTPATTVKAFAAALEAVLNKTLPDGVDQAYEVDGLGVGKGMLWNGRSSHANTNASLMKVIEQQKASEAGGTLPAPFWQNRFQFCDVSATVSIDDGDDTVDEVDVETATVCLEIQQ
# [3] = biological target: Sialic acid-binding Ig-like lectin 9 (Homo sapiens) (UniProt Q9Y336); test: Hs-Siglec9 ALPHAscreen SOP 20170721; conditions: 10 µM
# Sequence of Sialic acid-binding Ig-like lectin 9 (Homo sapiens) (Q9Y336 whole entry): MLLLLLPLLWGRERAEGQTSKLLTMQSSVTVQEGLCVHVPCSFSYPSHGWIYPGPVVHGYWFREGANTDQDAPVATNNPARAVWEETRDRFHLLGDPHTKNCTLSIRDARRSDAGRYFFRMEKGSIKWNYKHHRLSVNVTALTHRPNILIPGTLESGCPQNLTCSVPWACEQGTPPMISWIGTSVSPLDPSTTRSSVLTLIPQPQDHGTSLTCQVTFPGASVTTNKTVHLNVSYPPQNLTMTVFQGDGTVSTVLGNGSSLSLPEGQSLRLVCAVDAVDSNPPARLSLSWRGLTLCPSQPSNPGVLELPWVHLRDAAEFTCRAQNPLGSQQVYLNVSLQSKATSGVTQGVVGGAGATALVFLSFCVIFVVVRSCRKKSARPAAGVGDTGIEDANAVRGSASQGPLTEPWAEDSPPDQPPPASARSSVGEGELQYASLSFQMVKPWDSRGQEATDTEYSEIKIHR
# Trypanosoma cruzi = test: Trypanosoma cruzi phosphomannomutase and mannose-1-phosphate guanylyltransferase assay; assay type: functional; conditions: 10 µM
# [4] = biological target: T2, Arginase-2, mitochondrial (Homo sapiens) (UniProt P78540); test: in vitro enzyme assay to detect the production of urea directly proportional to the activity of Arginase II; assay type: functional; conditions: 33.3 µM; further: in the data most compounds retested in dose-response had high values
# T2 sequence (whole entry): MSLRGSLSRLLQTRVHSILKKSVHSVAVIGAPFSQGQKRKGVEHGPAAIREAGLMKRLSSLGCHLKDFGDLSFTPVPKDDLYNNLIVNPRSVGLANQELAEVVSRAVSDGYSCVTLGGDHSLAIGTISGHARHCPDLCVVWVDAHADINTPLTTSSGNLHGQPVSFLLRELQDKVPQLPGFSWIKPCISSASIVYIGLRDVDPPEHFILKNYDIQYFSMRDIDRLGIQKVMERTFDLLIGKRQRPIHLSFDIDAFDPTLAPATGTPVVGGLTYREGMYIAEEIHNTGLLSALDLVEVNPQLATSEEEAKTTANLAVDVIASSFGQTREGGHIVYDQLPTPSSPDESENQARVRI
# [5] = biological target: T3, Proteasome subunit beta (Trypanosoma cruzi) (UniProt O96673); test: Trypanosoma cruzi proteasome chymotrypsin-like activity (TcProtChymo) assay.; further: in the data most compounds retested in dose-response had high values; assay type: functional; conditions: 9.37 µM
# T3 sequence (whole entry): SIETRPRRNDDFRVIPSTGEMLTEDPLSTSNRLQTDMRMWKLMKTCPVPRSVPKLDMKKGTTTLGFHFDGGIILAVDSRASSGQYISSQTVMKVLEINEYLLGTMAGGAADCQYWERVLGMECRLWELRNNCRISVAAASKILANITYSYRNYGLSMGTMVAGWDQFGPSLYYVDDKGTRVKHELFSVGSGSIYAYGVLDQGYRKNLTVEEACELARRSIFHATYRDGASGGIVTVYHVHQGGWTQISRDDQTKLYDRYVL
# Homo sapiens = species: Homo sapiens; test: To identify inhibition of the IFN signalling (Jak-Stat) pathway via expression of an eGFP reporter gene under the control of an IFN-stimulated response element (ISRE) containing MxA promoter.; assay type: functional; conditions: 30 µM
# [6] = biological target: T4, Tyrosyl-tRNA synthetase, putative (Trypanosoma cruzi (strain CL Brener)) (UniProt Q4DSP6); test: Trypanosoma cruzi tyrosyl tRNA synthetase (TcYRS) _High Tyrosine SOP; assay type: functional; conditions: 30 µM; further: in the data most compounds retested in dose-response had high values
# T4 sequence (whole entry): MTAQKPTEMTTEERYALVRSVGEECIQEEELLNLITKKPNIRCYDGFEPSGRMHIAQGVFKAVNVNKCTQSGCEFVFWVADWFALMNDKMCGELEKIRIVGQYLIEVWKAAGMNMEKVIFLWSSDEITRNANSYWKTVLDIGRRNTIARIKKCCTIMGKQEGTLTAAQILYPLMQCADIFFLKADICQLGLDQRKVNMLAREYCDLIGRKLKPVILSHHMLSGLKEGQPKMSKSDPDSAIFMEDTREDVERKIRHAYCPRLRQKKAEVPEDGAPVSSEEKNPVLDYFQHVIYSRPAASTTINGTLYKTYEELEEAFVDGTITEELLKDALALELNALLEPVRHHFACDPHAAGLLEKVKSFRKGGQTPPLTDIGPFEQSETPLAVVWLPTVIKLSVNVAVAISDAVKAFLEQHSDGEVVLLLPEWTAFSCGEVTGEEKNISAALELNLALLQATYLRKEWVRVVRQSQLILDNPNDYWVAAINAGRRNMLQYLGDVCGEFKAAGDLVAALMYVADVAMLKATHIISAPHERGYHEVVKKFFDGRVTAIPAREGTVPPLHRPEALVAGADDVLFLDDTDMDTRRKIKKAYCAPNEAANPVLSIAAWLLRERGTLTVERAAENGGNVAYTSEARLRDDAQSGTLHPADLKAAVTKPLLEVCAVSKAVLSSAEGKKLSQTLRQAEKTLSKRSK
# [7] = biological target: T4, Tyrosyl-tRNA synthetase, putative (Trypanosoma cruzi (strain CL Brener)); test: Trypanosoma cruzi tyrosyl tRNA synthetase (TcYRS) SOP; assay type: functional; conditions: 30 µM
# [8] = biological target: Chromo domain-containing protein 1 (Saccharomyces cerevisiae (strain ATCC 204508 / S288c) (Baker's yeast)) (UniProt P32657); test: ScCHD-1 Enzyme Inhibition Assay; assay type: functional; conditions: 30 µM; further: in the data most compounds retested in dose-response had high values
# Sequence of Chromo domain-containing protein 1 (Saccharomyces cerevisiae (strain ATCC 204508 / S288c) (Baker's yeast)) (P32657 whole entry, the tested form may be a part): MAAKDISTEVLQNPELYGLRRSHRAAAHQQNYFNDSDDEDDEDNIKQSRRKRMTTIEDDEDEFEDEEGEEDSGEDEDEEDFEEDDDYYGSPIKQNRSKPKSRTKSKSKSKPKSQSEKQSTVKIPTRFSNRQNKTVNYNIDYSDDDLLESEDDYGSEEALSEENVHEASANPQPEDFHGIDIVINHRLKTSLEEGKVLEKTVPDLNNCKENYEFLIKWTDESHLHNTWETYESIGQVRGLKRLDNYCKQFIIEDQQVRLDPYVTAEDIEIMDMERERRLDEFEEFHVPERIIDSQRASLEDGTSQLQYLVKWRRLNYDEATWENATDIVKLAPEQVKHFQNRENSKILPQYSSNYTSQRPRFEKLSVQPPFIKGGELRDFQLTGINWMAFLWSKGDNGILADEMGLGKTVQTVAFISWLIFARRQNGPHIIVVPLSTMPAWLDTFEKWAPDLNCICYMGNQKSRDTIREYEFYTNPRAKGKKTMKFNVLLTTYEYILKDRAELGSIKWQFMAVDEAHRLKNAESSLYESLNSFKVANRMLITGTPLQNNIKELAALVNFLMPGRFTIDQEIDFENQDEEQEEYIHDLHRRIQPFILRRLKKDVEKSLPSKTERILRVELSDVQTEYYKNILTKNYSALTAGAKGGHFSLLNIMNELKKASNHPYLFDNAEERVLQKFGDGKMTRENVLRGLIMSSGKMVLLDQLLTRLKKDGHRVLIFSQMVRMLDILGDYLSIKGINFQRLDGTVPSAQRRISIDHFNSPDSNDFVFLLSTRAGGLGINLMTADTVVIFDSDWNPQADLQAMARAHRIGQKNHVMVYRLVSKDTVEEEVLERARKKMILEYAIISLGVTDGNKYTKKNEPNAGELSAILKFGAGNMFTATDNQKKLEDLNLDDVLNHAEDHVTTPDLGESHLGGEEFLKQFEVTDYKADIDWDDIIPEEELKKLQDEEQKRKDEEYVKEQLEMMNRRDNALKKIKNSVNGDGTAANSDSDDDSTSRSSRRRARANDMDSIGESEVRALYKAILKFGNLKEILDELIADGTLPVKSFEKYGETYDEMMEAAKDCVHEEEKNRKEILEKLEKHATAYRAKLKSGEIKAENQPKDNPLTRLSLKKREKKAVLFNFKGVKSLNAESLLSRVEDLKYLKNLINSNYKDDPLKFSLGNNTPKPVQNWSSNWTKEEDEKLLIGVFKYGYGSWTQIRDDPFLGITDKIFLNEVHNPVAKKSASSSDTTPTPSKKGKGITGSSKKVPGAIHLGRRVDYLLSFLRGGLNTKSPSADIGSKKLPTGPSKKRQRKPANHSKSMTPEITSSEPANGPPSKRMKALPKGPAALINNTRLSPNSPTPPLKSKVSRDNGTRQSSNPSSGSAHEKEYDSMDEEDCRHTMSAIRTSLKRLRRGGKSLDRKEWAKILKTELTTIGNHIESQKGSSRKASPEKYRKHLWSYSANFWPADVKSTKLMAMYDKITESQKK
# Sequence of Protein translocase subunit SecA (Escherichia coli (strain K12)) (P10408 whole entry): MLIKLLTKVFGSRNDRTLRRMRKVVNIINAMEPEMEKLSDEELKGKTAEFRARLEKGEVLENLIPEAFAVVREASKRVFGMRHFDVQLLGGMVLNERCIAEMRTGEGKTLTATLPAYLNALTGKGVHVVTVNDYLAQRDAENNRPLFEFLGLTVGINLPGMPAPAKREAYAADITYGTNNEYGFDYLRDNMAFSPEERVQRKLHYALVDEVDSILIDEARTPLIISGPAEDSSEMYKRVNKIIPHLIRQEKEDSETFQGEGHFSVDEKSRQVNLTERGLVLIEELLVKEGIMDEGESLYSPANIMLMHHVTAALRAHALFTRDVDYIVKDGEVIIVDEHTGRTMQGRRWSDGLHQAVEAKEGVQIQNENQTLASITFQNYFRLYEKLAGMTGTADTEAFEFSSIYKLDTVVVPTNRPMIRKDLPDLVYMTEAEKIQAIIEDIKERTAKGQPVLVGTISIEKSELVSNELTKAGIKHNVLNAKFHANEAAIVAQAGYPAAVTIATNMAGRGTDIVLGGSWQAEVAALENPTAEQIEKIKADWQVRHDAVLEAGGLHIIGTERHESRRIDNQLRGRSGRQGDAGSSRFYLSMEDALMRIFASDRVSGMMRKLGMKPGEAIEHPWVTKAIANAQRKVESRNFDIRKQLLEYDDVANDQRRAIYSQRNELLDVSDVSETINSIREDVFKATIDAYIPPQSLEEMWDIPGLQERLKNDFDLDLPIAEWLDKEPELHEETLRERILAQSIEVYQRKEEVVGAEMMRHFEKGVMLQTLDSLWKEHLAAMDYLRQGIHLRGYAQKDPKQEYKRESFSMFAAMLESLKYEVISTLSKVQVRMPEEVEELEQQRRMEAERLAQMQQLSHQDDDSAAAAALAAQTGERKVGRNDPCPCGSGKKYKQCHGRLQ
SMILES,Percent Effect [1],Percent Effect [2],Percent Effect [3],Percent Effect (Trypanosoma cruzi),Percent Effect [4],Percent Effect [5],Percent Effect (Homo sapiens),Percent Effect [6],Percent Effect [7],Percent Effect [8]
Cc1ncsc1C(=O)N(Cc1cccnc1)C1CC1,-0.351%,2.56%,10%,5.92%,4.1%,-1.45%,16.3%,1.44%,8.43%,-2.14%
COCCc1noc(CN2CCCC2Cn2cc(C)cn2)n1 (stereo not given),-1.35%,8%,1.3%,3.21%,-7.98%,3.31%,-1.19%,0.526%,7.69%,-7.63%
COC[C@@]12CC[C@@H](N3CCOCC3)C[C@H]1CCN(c1ncccc1Cl)C2,-6.53%,13.5%,12.5%,4.56%,10.8%,7.02%,2.53%,5.85%,19.5%,-2.53%
Cn1cnc2c1CCN(Cc1ccc(C(=O)N3CCCC3)cc1)C2,-2.26%,15.4%,-9.12%,1.97%,4.51%,11%,9.66%,3.35%,20.5%,-0.499%
Cc1cccc(C(=O)N2CCC(Cc3cnc4[nH]ccc4c3)CC2)n1,-4.68%,12%,-0.292%,-3.35%,4.42%,9.2%,2.32%,3.17%,7.5%,-24.1%
CCC1CN(C(=O)c2ccc(Cl)cc2O)CCN1C(C)C (stereo not given),-4.41%,2.7%,8.13%,6.5%,11.5%,6.34%,12.9%,4.79%,9.76%,-3.73%
CC(=O)N1CCc2c(nc(-c3ccncc3)nc2N(C)CC(O)CO)C1 (stereo not given),-4.98%,2.7%,3.26%,-2.62%,5.94%,3.94%,12.2%,5.85%,14.6%,-4.24%
CCc1nc(C2CCCN2C(=O)CCn2cncn2)no1 (stereo not given),-0.886%,0%,9.32%,-1.49%,1.02%,3.51%,3.97%,0.98%,-2.35%,-0.634%
CC(C)CCCNC(=O)Nc1ccc(F)c(C(N)=O)c1,-0.324%,23.4%,0.112%,2.61%,-6.76%,12.3%,14.9%,6.86%,30.6%,-10.9%
O=C1CCCc2nccc(-c3ccccc3)c21,3.95%,22.7%,-10%,2.56%,0.443%,27.1%,9.37%,3.17%,-45%,-16.7%
Cc1cc(C(=O)O)cc(S(=O)(=O)Nc2ccc3c(c2)OCO3)c1C,-0.174%,2.56%,-9.72%,2.91%,3.69%,19.7%,-15.4%,-4.31%,10.8%,-3.33%
Cc1cccc(N2CC[C@@H]3CN(Cc4csc(C)n4)CCO[C@@H]3C2)n1,-6.02%,-14.3%,-1.28%,6.52%,-6.88%,7.15%,-15.6%,1.58%,-5.13%,-0.609%
CC(Cn1cccn1)NC(=O)N1CCN(Cc2cccnc2)CC1 (stereo not given),-6.34%,7.79%,1.46%,1.87%,-1.02%,11.2%,-5.12%,5.88%,23.5%,-16.2%
O=C(NCC(=O)N1CCc2ccccc2C1)c1ccoc1,-0.143%,15.6%,-3.75%,-7.46%,1.43%,18.1%,23.4%,3.92%,9.41%,-10.6%
O=C(C1=CCCCC1)N1CCC2(CC1)COC(COc1ccccn1)C2 (stereo not given),-4.78%,9.09%,2.76%,-0.292%,-0.405%,18.1%,-0.0236%,3.68%,17.9%,-3.36%
c1ccc(-c2cnc(CNC3CCCN(c4cccnn4)C3)o2)cc1 (stereo not given),-1.65%,-23.1%,5.28%,6.48%,1.23%,0.0853%,7.96%,14.8%,22.9%,-1.17%
Cn1ccc(CN2CCCC2c2ccc3c(c2)OCCCO3)cc1=O (stereo not given),-1.37%,7.69%,-4.76%,1.78%,6.56%,18.2%,22%,9.09%,20.5%,-1.67%
Cc1nc(CNC(=O)NCC(O)c2ccc(F)cc2F)cs1 (stereo not given),0.239%,13.3%,-2.61%,-4.62%,2.22%,9.75%,-4.09%,8.95%,15.4%,-9.8%
Cn1cc(CN2CCCN(C(=O)c3cn4ccccc4n3)CC2)cn1,-2.59%,25.6%,-16.8%,4.04%,-0.41%,20.1%,13.6%,3.35%,22.9%,15.2%
CC(Nc1cccc(CN2CCOC2=O)c1)C(=O)N1CCNC1=O (stereo not given),-10.4%,7.69%,2.33%,-5.16%,-2.46%,2.3%,28.2%,2.39%,8.43%,-2.72%
CCc1nc(C2CCCN2C(=O)c2nccnc2N)no1 (stereo not given),-2.75%,-5.13%,-2.27%,8.92%,0.82%,-4.69%,-2.29%,-2.39%,6.02%,-1.91%
OC(CNCCn1cccn1)c1ccc2c(c1)OCCO2 (stereo not given),-5.4%,13.3%,10.3%,1%,0%,4.83%,-2.77%,4.74%,10.3%,-13.4%
CSc1ccc(Cl)c(C(=O)N2CCCC(CNS(C)(=O)=O)C2)c1 (stereo not given),0.802%,26%,-6.07%,1.12%,-14.6%,18.2%,13%,1.96%,28.2%,-11.3%
